Results on seven compounds are retold here after publication PMC7826789 (International Journal of Molecular Sciences, 2021).

For one experiment, the system named is RPS6KA6.
`Nc1nc(-c2ccccc2F)c(-c2ccnc3ccccc23)s1` [GW560459]: the Kinases covered entry is given as “RPS6KA6”.

Consider `C[C@@H]1CCNC(=O)c2cc3ccc(C(=O)Nc4nc5ccccc5n4CCCN(C)C)cc3n21` [BI00645435], for which the Kinases covered entry was “RPS6KA6”.

For the compound `Fc1ccc(-c2nn3ccccc3c2-c2ccncc2)cc1` [GW434756X], the Kinases covered entry was “RPS6KA6”.

Consider `Nc1nc(-c2cccc(Cl)c2)c(-c2ccc3ncccc3n2)s1` [GW780159X], for which the Kinases covered result is given as “RPS6KA6”.

The subject of another experiment is STK17A.
For the compound `C[C@H]1CC[C@@H](C(=O)Nc2ccccc2)CN1c1cc(-c2ccc3c(N)n[nH]c3c2)nc(N)n1` [GSK2283293], the Kinases covered entry is on record as “STK17A”.

Regarding `CC(C)c1cc(-c2ccc3c(N)n[nH]c3c2)nc(N)n1` [GSK2250882], the Kinases covered result is “STK17A”.

Take `C[C@@H]1CCNC(=O)c2cc3ccc(C(=O)Nc4nc5ccccc5n4CCCN(C)C)cc3n21` [BI00645435]: the Kinases covered result was “STK17A”.

Consider `CNc1nc(-c2ccc3c(N)n[nH]c3c2)cc(N2C[C@@H](C(=O)Nc3ccccc3)CC[C@H]2C)n1` [GSK2298859], for which the Kinases covered result is “STK17A”.
